For 7 compounds, Potency results are on record in PubChem BioAssay (Tox21).

Assay [1] is described as follows: Nuclear factor erythroid 2-related factor 2/antioxidant responsive element (Nrf2/ARE) small molecule agonists: qHTS cell viability counter screen in human keratinocytes (AID 1919968; active = well fitted cell-killing curve with a large enough effect in the repeat runs; also: nearly all actives have a fitted effect of over 55% in size). The method, boiled down: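 CellTiter-Fluor fluorescence, read 1 h after reagent, gave viability in the same wells as the ARE-luciferase assay. KeratinoSens cells (1,500/well) had 23 h compound exposure at 37 C/5% CO2 following 5 h plating.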
A general note: Quantitative high-throughput screening tests each substance at several concentrations.

Assay [2] in a line: Nuclear factor erythroid 2-related factor 2/antioxidant responsive element (Nrf2/ARE) small molecule agonists: luciferase reporter gene qHTS assay in human keratinocytes (AID 1919969). Also: nearly all actives have a fitted effect of over 35% in size. Also: potency is read from the fitted curve at half-maximal effect.
The target of assay [3] is Gonadotropin-releasing hormone receptor (Homo sapiens) (UniProt P30968). The assay is described as follows: Human gonadotropin-releasing hormone receptor (GnRHR) small molecule agonists, calcium flux assay in GnRHR-HEK293 cells (AID 1920063). Also: nearly all actives have a fitted effect of over 35% in size. The method, boiled down:
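Agonist mode: compounds at 15 concentrations, in triplicate, went onto calcium dye-loaded GnRHR-HEK293 cells. Intracellular calcium was then followed as 480/540 nm fluorescence at 1 s intervals over 3 min.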

Assay [4] can be described thus: G protein-coupled receptor (GPCR) small molecule agonists, calcium flux assay: HEK293 wild type cell line counter screen (AID 1920065). The method, boiled down:
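Calcium flux counter screen: compound added in agonist mode at 15 concentrations in triplicate to dye-loaded parental HEK293 cells. Fluorescence (480/540) read kinetically for 3 min; ATP served as positive control.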
For orientation: A change in cytosolic calcium serves as a functional read-out for many receptors and channels.

Assay [5] is described as follows: p53 small molecule agonists, cell-based qHTS assay with human liver microsomes (AID 1963577). The method, boiled down: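 p53RE-bla cells, 4,000/well, compound added after 5 h, with human liver microsomes 0.5 mg/mL and NADPH 0.5 mg/mL final; 16 h at 37 C, then LiveBLAzer 2 h RT, fluorescence.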
Assay [6] can be described thus: p53 small molecule agonists, cell-based qHTS assay with rat liver microsomes (AID 1963578). The method, boiled down:
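p53RE-bla cells, 4,000/well, pre-incubated 5 h, then given compounds plus rat liver microsomes (0.5 mg/mL final) and NADPH (0.5 mg/mL final). Incubation 16 h at 37 C; beta-lactamase reporter read by LiveBLAzer fluorescence after 2 h at room temperature.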

The nature of assay [7]: p53 small molecule agonists, cell-based qHTS assay with human liver microsomes: qHTS cell viability counter screen (AID 1963579). Also: nearly all actives have a fitted effect of over 45% in size. Put shortly:
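p53RE-bla cells, 4,000/well, dosed 5 hours after plating, with human liver microsomes (0.5 mg/mL final) plus NADPH (0.5 mg/mL final), 16 hours at 37 C. Viability read as CellTiter-Glo luminescence after 30 min at room temperature.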

Assay [8] can be described thus: p53 small molecule agonists, cell-based qHTS assay with rat liver microsomes: qHTS cell viability counter screen (AID 1963580). Also: nearly all actives have a fitted effect of over 45% in size. The method, boiled down: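 Cytotoxicity counter screen: intracellular ATP read by CellTiter-Glo luminescence in the p53 reporter wells. HCT-116 p53RE-bla cells were treated for 16 h at 37 C alongside rat liver microsomes and NADPH, each 0.5 mg/mL final.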

The nature of assay [9]: p53 small molecule agonists, cell-based qHTS assay: qHTS cell viability counter screen (AID 1963581). Also: nearly all actives have a fitted effect of over 45% in size. Also: potency is read from the fitted curve at half-maximal effect. The method, boiled down:
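Counter screen read by CellTiter-Glo luminescence (ATP content, 30 min at room temperature), run in the same wells as the beta-lactamase reporter read. HCT-116 p53RE-bla cells saw compounds for 16 h at 37 C.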

Assay [10] is described as follows: p53 small molecule agonists, cell-based qHTS assay (AID 1963582; active = well fitted activation curve with a large enough effect in the signal ratio in the repeat runs, not every such curve was filed as active; the % refers to the signal ratio). The method, boiled down:
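Read-out is beta-lactamase FRET fluorescence after 2 h at room temperature with LiveBLAzer B/G substrate. p53 response element-bla cells were treated 16 h at 37 C with compounds in DMSO, added 5 h after seeding.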

Assay [11] is described as follows: cAMP Responsive Elements (CRE) small molecule agonists, cell-based qHTS assay (AID 1963590). Put shortly:
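Agonist mode: compound added to CRE-bla HEK 293T cells (2,000/well, 18 h after plating) for 3 h at 37 C/5% CO2. Reporter activity detected via FRET beta-lactamase substrate, 2 h room-temperature loading.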

Assay [12] is described as follows: cAMP Responsive Elements (CRE) small molecule antagonists, cell-based qHTS assay (AID 1963591; active = well fitted inhibition curve with a large enough effect in the signal ratio in the repeat runs, not every such curve was filed as active; the % refers to the signal ratio). Put shortly: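 Antagonist mode: compounds are added alongside the adenylyl cyclase activator NKH477 (0.25 uM final) to CRE-bla HEK293T cells for 3 h. LiveBLAzer FRET substrate, 2 h at room temperature, reports bla expression.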
The target of assay [13] is Beta-2 adrenergic receptor (Homo sapiens) (UniProt P07550). The assay is described as follows: Adrenergic beta2 receptor (ADRB2) small molecule antagonists, cell-based qHTS assay (AID 1963592). Also: series mostly up to about 92 µM; nearly all actives have a fitted effect of over 50% in size. Put shortly: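 Assay format: CHO-ADRB2 cells, 18-20hr seeding at 37C/5% CO2, then compound plus 1nM isoproterenol agonist mix for 0.5hr RT. Homogeneous time-resolved fluorescence cAMP detection after 1hr, expressed as 665/615 nm ratio.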
Sequence of Beta-2 adrenergic receptor (Homo sapiens) (P07550 whole entry, looked up): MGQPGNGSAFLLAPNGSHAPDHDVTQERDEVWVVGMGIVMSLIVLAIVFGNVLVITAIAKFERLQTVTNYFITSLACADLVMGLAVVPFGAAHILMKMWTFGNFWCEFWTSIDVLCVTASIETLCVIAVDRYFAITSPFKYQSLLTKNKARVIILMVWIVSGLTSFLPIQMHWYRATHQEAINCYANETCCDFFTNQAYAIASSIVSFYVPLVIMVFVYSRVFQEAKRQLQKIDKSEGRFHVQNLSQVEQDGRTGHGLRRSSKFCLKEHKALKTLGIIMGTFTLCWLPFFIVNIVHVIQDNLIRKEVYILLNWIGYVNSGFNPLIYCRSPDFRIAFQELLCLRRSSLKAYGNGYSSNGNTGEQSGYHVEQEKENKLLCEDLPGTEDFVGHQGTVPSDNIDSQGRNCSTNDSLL

For assay [14] the target is unchanged. The assay is described as follows: Adrenergic beta2 receptor (ADRB2) small molecule agonists, cell-based qHTS assay (AID 1963593).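 Also: CHO cells stably overexpressing human ADRB2.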 The method, boiled down:
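CHO cells stably over-expressing ADRB2 were plated overnight at 37C, then dosed with compounds plus a stimulation mix containing 100uM IBMX and 25uM Ro-20-1724 for 0.5hr at room temperature. cAMP was measured by HTRF competition, 1hr.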

Assay [15] concerns the target D(2) dopamine receptor (Homo sapiens) (UniProt P14416). The assay is described as follows: Dopamine D2 receptor (DRD2) small molecule agonists, cell-based qHTS assay (AID 1963594). Also: nearly all actives have a fitted effect of over 35% in size. The method, boiled down:
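cAMP accumulation in DRD2-HEK293 cells measured by HTRF after 1 h detection; compounds added 10 min before NKH477 (200nM […]) forskolin-analogue stimulation, 30 min at room temperature, with Ro20-1724 present at 0.1 mM final.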

The target is the same in assay [16]. The assay is described as follows: Dopamine D2 receptor (DRD2) small molecule antagonists, cell-based qHTS assay (AID 1963595; active = well fitted inhibition curve with a large enough effect in the signal ratio in the repeat runs, with a control signal flat; the % refers to the signal ratio). The method, boiled down:
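Cells were plated and grown for 24 h at 37 °C. Ro20-1724 (0.1 mM final) went in first, then compound for 10 min. NKH477 (200 nM) with quinpirole (12 nM) followed for 30 min at RT, then HTRF detection reagents for 1 h.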

Assay [17] has as its target 5-hydroxytryptamine receptor 2A (Homo sapiens) (UniProt P28223). The assay is described as follows: 5-hydroxytryptamine receptor 2A (HTR2A) small molecule antagonists, cell-based qHTS assay (AID 1963586). Also: nearly all actives have a fitted effect of over 45% in size. Put shortly:
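CHO cells stably expressing human HTR2A were plated for 18 h at 37 C, then loaded with calcium dye for 1 h. Compounds were preincubated 5 min at room temperature before DOI (4 nM solution) was added. Kinetic fluorescence was read for 3 min.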

For assay [18] the target is unchanged. The assay is described as follows: 5-hydroxytryptamine receptor 2A (HTR2A) small molecule agonists, cell-based qHTS assay (AID 1963587). Also: nearly all actives have a fitted effect of over 30% in size. The method, boiled down: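 Kinetic calcium-flux fluorescence (2 min, 1 sec intervals) after compound addition in agonist mode. HTR2A-CHO cells were cultured 18 h, then dye-loaded 1 h at 37 C.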
Assay [19] has as its target Muscarinic acetylcholine receptor M1 (Homo sapiens) (UniProt P11229). Briefly: Cholinergic receptor muscarinic 1 (CHRM1) small molecule antagonists, cell-based qHTS assay (AID 1963588). Also: nearly all actives have a fitted effect of over 40% in size. The method, boiled down:
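Compounds were tested at 15 concentrations in three independent runs. Dye-loaded CHRM1-CHO cells were exposed 5 min at room temperature before stimulation by acetylcholine added at 50nM. Intracellular calcium was read kinetically on FDSS for 3 min.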

Assay [20] has the same target. The assay is described as follows: Cholinergic receptor muscarinic 1 (CHRM1) small molecule agonists, cell-based qHTS assay (AID 1963589). Also: nearly all actives have a fitted effect of over 35% in size. Put shortly: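 Agonist-mode calcium-flux screen: compounds at 15 concentrations, three independent runs, were pin-transferred onto dye-loaded human CHRM1-CHO cells. Fluorescence was then recorded kinetically every second over minutes.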

Several values for one entry are separate records, joined by “and”; a condition that tells them apart may be missing. Equal entries are not always repeated. Results filed as inconclusive are left out. The source holds several records for some structures; these can differ, active in one and inactive in another. Activity calls are given as the source filed them. Unless noted, calls follow the shape of the full dose curve.

Sequence of Gonadotropin-releasing hormone receptor (Homo sapiens) (P30968 whole entry, looked up): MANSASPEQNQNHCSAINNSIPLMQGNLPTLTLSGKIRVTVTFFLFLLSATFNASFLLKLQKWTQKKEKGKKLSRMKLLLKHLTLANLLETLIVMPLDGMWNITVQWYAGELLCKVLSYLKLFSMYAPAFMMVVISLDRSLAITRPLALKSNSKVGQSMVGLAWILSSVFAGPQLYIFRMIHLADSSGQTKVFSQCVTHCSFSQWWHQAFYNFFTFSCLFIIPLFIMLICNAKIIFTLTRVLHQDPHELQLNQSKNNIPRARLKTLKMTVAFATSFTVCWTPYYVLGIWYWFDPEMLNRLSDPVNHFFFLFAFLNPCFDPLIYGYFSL
Sequence of Muscarinic acetylcholine receptor M1 (Homo sapiens) (P11229 whole entry, looked up): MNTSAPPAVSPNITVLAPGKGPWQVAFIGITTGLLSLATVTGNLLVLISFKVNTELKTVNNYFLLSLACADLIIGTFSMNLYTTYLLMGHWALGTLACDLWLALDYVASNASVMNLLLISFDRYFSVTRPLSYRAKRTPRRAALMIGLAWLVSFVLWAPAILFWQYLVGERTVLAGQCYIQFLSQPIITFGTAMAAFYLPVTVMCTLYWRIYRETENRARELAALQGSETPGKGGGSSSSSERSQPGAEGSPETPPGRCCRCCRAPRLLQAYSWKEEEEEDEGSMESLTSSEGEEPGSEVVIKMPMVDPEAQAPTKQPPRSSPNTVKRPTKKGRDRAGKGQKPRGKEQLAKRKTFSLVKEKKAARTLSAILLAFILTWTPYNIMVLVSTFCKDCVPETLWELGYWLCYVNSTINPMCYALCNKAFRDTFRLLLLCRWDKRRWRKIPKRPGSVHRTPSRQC
Sequence of 5-hydroxytryptamine receptor 2A (Homo sapiens) (P28223 whole entry, looked up): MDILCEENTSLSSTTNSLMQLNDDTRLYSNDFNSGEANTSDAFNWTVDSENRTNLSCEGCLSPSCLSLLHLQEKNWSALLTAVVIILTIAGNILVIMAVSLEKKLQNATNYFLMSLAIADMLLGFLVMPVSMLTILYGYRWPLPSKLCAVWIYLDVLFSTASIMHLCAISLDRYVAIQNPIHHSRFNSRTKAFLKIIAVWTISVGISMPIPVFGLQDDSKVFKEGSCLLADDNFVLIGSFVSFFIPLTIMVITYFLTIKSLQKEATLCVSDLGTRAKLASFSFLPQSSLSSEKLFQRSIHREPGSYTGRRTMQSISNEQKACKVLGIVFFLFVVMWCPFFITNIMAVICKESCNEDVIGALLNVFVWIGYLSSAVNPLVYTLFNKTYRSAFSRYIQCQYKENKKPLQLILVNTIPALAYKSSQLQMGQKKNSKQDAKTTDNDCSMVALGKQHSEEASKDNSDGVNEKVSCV
Sequence of D(2) dopamine receptor (Homo sapiens) (P14416 whole entry, looked up): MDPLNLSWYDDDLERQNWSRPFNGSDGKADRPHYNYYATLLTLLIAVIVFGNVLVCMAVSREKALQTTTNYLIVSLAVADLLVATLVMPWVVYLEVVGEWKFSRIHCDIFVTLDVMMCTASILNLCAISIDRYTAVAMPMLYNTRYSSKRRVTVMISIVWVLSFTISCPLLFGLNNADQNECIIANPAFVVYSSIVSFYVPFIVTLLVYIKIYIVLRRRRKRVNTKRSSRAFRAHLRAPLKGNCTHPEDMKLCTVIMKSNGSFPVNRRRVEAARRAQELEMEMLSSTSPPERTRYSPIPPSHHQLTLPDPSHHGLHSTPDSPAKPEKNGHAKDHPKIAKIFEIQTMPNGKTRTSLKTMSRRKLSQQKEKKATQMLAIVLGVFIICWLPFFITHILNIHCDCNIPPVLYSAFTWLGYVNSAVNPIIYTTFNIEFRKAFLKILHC

On to `CC1=NN(c2ccccc2)C(=O)C1`, for which the Potency result in [1], in assay [2], in assay [3], in assay [4], in assay [5] and in assay [6] was “inactive” throughout. In addition, the Potency result in [7], in assay [8], in assay [9], in [10], in [11] and in assay [12] was “inactive” throughout. The Potency result in assay [13], in assay [14], in assay [15] and in assay [16] was “inactive” in each case.

In the case of `COc1ccc([N+](=O)[O-])cc1N`, the Potency entry in assay [1], in assay [2], in assay [3], in [4], in assay [5] and in [7] was “inactive” throughout. Also, the Potency result in [8], in assay [9], in [10], in assay [17], in assay [18] and in [19] was “inactive” each time. The Potency entry in [20], in assay [11], in [12], in [13], in assay [14] and in assay [15] was “inactive” in each case.

Consider `Cc1cn([C@H]2C[C@H](N=[N+]=[N-])[C@@H](CO)O2)c(=O)[nH]c1=O`, for which the Potency result in assay [1], in assay [2], in [3], in [4], in assay [5] and in assay [6] was “inactive” each time. In addition, the Potency result in assay [8], in assay [9], in [10], in assay [11], in [13] and in assay [14] was “inactive” each time. Besides, the Potency result in assay [15] and in [16] was “inactive” in each case.

In the case of `O=c1ccc2ccccc2o1`, the Potency result in assay [1], in [2], in assay [3], in [4], in assay [5] and in assay [6] was “inactive” each time. The Potency result in [7], in [8], in assay [9], in [10], in assay [11] and in [12] was “inactive” each time. For the same compound, the Potency entry in [14], in [15] and in [16] was “inactive” in each case.

Turning to `NC(=O)N/N=C/c1ccc([N+](=O)[O-])o1`, the Potency entry in assay [1], in [3], in assay [4], in [5], in [6] and in assay [7] was “inactive” each time. For the same compound, the Potency entry in assay [8], in assay [9], in assay [10], in assay [17], in assay [18] and in [19] was “inactive” throughout. Moreover, the Potency entry in assay [20], in assay [11], in [12], in assay [13], in assay [14] and in assay [16] was “inactive” in each case. Also, the Potency entry in assay [2] was “inactive and 30.6 µM (active)”.

With `CCCCOC(=O)c1ccc(N)cc1`, the Potency result in [1], in assay [2], in assay [3], in assay [4], in [5] and in assay [6] was “inactive” each time. In addition, the Potency entry in assay [7], in assay [8], in assay [9], in [10], in assay [12] and in [13] was “inactive” throughout. In addition, the Potency entry in [14], in assay [15] and in assay [16] was “inactive” throughout.

Regarding `COCCOCCOC`, the Potency result in assay [1], in [2], in assay [3], in assay [4], in [5] and in [6] was “inactive” in each case. Moreover, the Potency entry in assay [7], in assay [10], in assay [18], in assay [19], in [20] and in assay [11] was “inactive” each time. In addition, the Potency result in [12], in assay [13], in assay [14], in assay [15] and in assay [16] was “inactive” throughout. Also, the Potency in [9] was 145 nM (active) and inactive.
